# Screening data as filed in PubChem.
# APE1 inh: qHTS Assay for Inhibitors of the Human Apurinic/apyrimidinic Endonuclease 1 (APE1); recombinant APE1, TAMRA/BHQ-2 abasic DNA cleavage fluorescence; Potency, µM (doses to about 65.8 µM), inactives show at the highest dose activity change, negative = inhibition, usual class: inhibitors; hit rate 0.35% among 350,000; AID 2517, 2012;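 also: plate controls were vehicle for no effect and reference inhibitor for full effect; nearly all actives have a fitted effect of over 55% in size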
# Target sequence (P27695 whole entry, looked up): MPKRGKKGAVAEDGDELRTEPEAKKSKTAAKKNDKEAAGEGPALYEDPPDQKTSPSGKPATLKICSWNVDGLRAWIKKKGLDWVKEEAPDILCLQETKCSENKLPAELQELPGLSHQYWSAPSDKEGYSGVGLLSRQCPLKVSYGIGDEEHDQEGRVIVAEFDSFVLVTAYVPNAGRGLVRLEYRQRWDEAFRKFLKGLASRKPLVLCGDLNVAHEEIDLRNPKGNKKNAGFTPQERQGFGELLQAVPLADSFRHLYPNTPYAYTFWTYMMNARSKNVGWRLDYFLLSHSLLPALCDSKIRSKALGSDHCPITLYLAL
#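 Compound pre-exposure to 0.75 nM APE1, 15 min at ambient temperature. Reaction initiated with 50 nM TAMRA/BHQ-2 THF substrate, read immediately in kinetic mode, 525 nm excitation, 598 nm emission.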
# L3MBTL1 inh: qHTS Assay for the Inhibitors of L3MBTL1. Lethal(3)malignant brain tumor-like protein 1 (Homo sapiens), Q9Y468. Potency, µM (titrated, usually from 57.1 µM), for the others: at the top dose activity, negative = inhibition, most hits filed as inhibitors. AID 485360, 2010. hit rate 0.66% among 230,000. AlphaScreen L3MBTL1–H3K9me1 peptide binding; also: % is scaled to controls: 0 for no effect and ±100 for the full control effect; nearly all actives have a fitted effect of over 60% in size
#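 L3MBTL1 50 nM + b-AHA-H3(1-15)K9me1 75 nM, 30 min RT; compound added, 30 min RT; streptavidin donor/Ni-chelate acceptor beads 10 ug/mL each final, 30 min RT dark; AlphaScreen read.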
# POLB inh: qHTS Assay for Inhibitors of DNA Polymerase Beta | Potency, µM (doses to about 114 µM), without a hit: top-dose activity change, negative = inhibition, actives largely listed as inhibitors | P06746 | hit rate 1.3% among 340,000 | Pol beta primer extension/strand displacement, fluorescence kinetic; also: % is scaled to controls: 0 for no effect and ±100 for the full control effect
#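 Values derive from four-parameter Hill fits of normalized kinetic data: reads at 0 and 10 min following addition of 50 nM substrate to 10 nM Pol beta preincubated 15 min with compound.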
# Pol kappa inh-1: qHTS for Inhibitors of Polymerase Kappa; purified Pol kappa, fluorescent DNA synthesis assay, 10 min; hit rate 0.53% among 400,000; DNA polymerase kappa (Homo sapiens), Q9UBT6; AID 588579, 2011; Potency, µM (highest dose often 107 µM), for inactives: at the highest dose activity, negative = inhibition, usual class: inhibitors; also: % is scaled to controls: 0 for no effect and ±100 for the full control effect
#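 First, compounds were pin-transferred onto 10 nM Pol kappa. After 15 min at room temperature, substrate was added to 50 nM final. Fluorescence was then measured kinetically at 0 and 10 min.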
# Pol eta inh-1: qHTS for Inhibitors of Polymerase Eta. DNA polymerase eta (Homo sapiens), Q9Y253. recombinant Pol eta, fluorescent DNA replication assay. Potency, µM (highest dose often 114 µM), for inactives: at the top dose activity change, negative = inhibition, hits mostly inhibitors. hit rate 1.2% among 390,000. AID 588591, 2011; also: % is scaled to controls: 0 for no effect and ±100 for the full control effect
#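 Pol eta (10 nM) was preincubated with compounds for 15 min at room temperature, after which fluorescent replication substrate (50 nM final) was added to start the reaction. Fluorescence was read kinetically at 0 and 10 min.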
# Pol iota inh: qHTS for Inhibitors of Polymerase Iota; DNA polymerase iota (Homo sapiens), Q9UNA4; Pol iota fluorescent replication assay, 10 min; Potency, µM (top dose mostly 115 µM), for the others: at the highest dose activity, negative = inhibition, actives largely listed as inhibitors; hit rate 1% among 390,000
#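 Fluorescent replication assay read twice, at 0 min and 10 min after adding 50 nM (final) substrate. Enzyme (10 nM) and compounds were first incubated 15 min at room temperature; enzyme-free buffer wells were negative controls.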
# TbPGK inh: qHTS for inhibitors of Phosphogylcerate Kinase: Hit Validation Screen; shares compounds with Pol kappa inh-1; TbPGK coupled GAPDH assay, Kinase-Glo luminescence; hit rate 79% among 500; Potency, µM (doses to about 57.5 µM), for the others: at the highest dose activity change, negative = inhibition, actives largely listed as inhibitors; also: % is scaled to controls: 0 for no effect and ±100 for the full control effect; nearly all actives have a fitted effect of over 65% in size
# Target sequence (P07378 whole entry, looked up): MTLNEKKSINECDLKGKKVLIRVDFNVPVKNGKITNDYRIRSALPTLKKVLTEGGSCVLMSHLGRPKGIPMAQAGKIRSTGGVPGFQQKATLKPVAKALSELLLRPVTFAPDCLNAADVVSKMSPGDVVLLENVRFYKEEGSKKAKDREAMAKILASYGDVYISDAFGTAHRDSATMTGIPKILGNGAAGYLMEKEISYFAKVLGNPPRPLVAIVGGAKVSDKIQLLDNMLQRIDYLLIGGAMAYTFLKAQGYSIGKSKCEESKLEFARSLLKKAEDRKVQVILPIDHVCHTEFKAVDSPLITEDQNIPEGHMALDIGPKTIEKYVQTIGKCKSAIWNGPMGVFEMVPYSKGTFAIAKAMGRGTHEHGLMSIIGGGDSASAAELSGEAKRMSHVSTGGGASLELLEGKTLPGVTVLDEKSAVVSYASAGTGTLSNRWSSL
# POLI cherry-pick: qHTS for Inhibitors of Polymerase Iota: Confirmatory Assay for Cherry-picked Compounds | Pol iota primer extension, TAMRA/BHQ fluorescence | shares compounds with Pol kappa inh-1 | hit rate 77% among 1,500 | Potency, µM, usual class: inhibitors | AID 720496, 2013
# Pol kappa inh-2: qHTS for Inhibitors of Polymerase Kappa: Confirmatory Assay for Cherry-picked Compounds | AID 720501, 2013 | shares compounds with Pol eta inh-1 | hit rate 76% among 920 | Potency, µM, usual class: inhibitors | purified Pol-kappa, fluorescent strand-displacement substrate
# Pol eta inh-2: qHTS for Inhibitors of Polymerase Eta: Confirmatory Assay for Cherry-picked Compounds; shares compounds with Pol eta inh-1; Pol eta primer extension, TAMRA/BHQ fluorescence, 10 min; Potency, µM, hits mostly inhibitors; hit rate 64% among 2,600
# Active calls of the source: *; i = inactive; ? = inconclusive; nt = no result shown; [ ] = remark or other dose. Only some compounds are listed: those with a hit (about 2.5% of all), similar ones and a draw of the others. Calls follow the shape of the dose curve; as a rule, active = well fitted curve in the direction sought with a large enough effect; inconclusive = small, poorly fitted or top-dose-only effect, or another doubt; inactive = no such curve, though single readings can be large; an effect the other way counts as inactive or inconclusive. Potency is read from the fitted curve at half-maximal effect.
SMILES,APE1 inh,L3MBTL1 inh,POLB inh,Pol kappa inh-1,Pol eta inh-1,Pol iota inh,POLI cherry-pick,Pol eta inh-2,others
O=C(Nc1ccc(N2CCCCC2)cc1)c1ccc([N+](=O)[O-])o1,22%,nt,40µM*,?,50µM*,40µM*,34*,60*,
CCc1nnc(NC(=O)C2CCCN(C(=O)c3ccoc3)C2)s1 (stereo not drawn),nt,nt,nt,2%,nt,32%,nt,nt,
NS(=O)(=O)c1ccc(NC(=S)NC(=O)c2ccc(Br)o2)cc1,2%,-1%,?,-11%,-2%,63%,nt,nt,
CC1=C(C(=O)Nc2ccccc2C)C(c2ccc[nH]2)n2ncnc2N1 (stereo not drawn),nt,nt,40µM*,32µM*,8.9µM*,22µM*,21*,30*,
Cc1cccc2c(N=NC(=O)c3ccc(NS(=O)(=O)c4cccs4)cc3)c(O)[nH]c12,?,-4%,nt,?,11µM*,?,17*,19*,
CCCCc1cc(=O)oc2c(C)c(OCC(=O)N3C[C@H]4C[C@@H](C3)c3cccc(=O)n3C4)ccc12,3%,nt,0%,4%,5%,-6%,nt,nt,
CCN(CC)c1ccc2nc3ccc(N)cc3[n+](-c3ccccc3)c2c1,24µM*,?,nt,22µM*,?,79µM*,19*,76*,TbPGK inh=13µM*;Pol kappa inh-2=47*
CC(=O)Nc1nnc(SCc2cc(=O)c3cccc(C)c3[nH]2)s1,nt,nt,-14%,2%[60.1 µM],?,10%,nt,nt,
COc1ccc(Cc2nnc(N/N=C/c3ccc(Br)cc3)[nH]c2=O)cc1OC,2%,2%,19%,-3%,-10%,17%,nt,nt,
COc1ccc2noc3c2c1C(=O)c1ccccc1-3,nt,nt,nt,?,?,?,?,nt,
C=C(C)C(=O)Nc1cccc(C2=NOC3(C2)C[C@@H](C(N)=O)N(C(=O)C(=C)C)C3)c1 (stereo partly drawn),-4%,nt,3.5µM*,?,10µM*,50µM*,nt,17*,TbPGK inh=5.8µM*
Cc1ccc(/C=N/Nc2cccc(C(=O)O)c2)s1,-2%,-21%,?,-13%,?,-21%,nt,nt,
O=C(O)c1cccc(Cn2c(Cl)c(/C=N/NC(=O)c3ccccc3Cl)sc2=O)c1,2%,26%,7%,-1%,-5%,15%,nt,nt,
Cc1ccc(-c2nc3ccccc3n2C)o1,-1%,nt,-2%,-12%,0%,27%,nt,nt,TbPGK inh=?
COc1ccc2sc(/C=C/c3ccccc3O)[n+](C)c2c1,-6%,-11%,18µM*,-27%,50µM*,18µM*,67*,34*,Pol kappa inh-2=67*
Nc1ccc(O)c2c1C(=O)c1ccccc1C2=O,10%,?,2.8µM*,28µM*,8.9µM*,40µM*,19*,21*,TbPGK inh=12µM*;Pol kappa inh-2=3.4*
CCc1ccc(/C(C)=N/NC(=O)CNC(=O)/C=C/c2ccco2)cc1,nt,nt,nt,32µM*,8.9µM*,5µM*,15*,21*,TbPGK inh=3.3µM*
Nc1ccc(C(=O)C(=O)c2ccccc2)cc1,nt,nt,nt,-13%,-17%,18%,nt,nt,
CC1(C)S[C@@H]2[C@H](NC(=O)Cc3ccccc3)C(=O)N2[C@H]1C(=O)O (tested in a mixture with another compound),-1%,nt,nt,nt,nt,nt,nt,nt,
Cc1ccc(-c2nc3ccccc3o2)cc1NC(=S)NC(=O)/C=C/c1ccco1,-5%,1%,40µM*,-18%,22µM*,?,?,nt,
Cc1ccc(C)n1-c1cccc(C(=O)O)c1,1.8µM*,1.8µM*,1µM*,nt,nt,nt,8.4*,0.17*,Pol kappa inh-2=?
COc1ccc(S(=O)(=O)/N=C2/NC(=O)/C(=C\c3cc(OC)c(OC)cc3[N+](=O)[O-])S2)cc1,2%,nt,4%,-6%,-20%,-11%,nt,nt,
Oc1ccc(/C=N/Nc2ccc(Cl)nn2)c(O)c1O,27%,nt,18µM*,?,10µM*,?,17*,30*,
CN1CCN(c2ccc(Nc3c4ccccc4nc4ccccc34)cc2)CC1,22µM*,nt,nt,19µM*,nt,nt,42*,nt,Pol kappa inh-2=30*
COc1cc2c(cc1NC(=O)CSc1nc3ccccc3[nH]1)oc1ccccc12,?,-15%,5%,?,50µM*,45µM*,42*,43*,
SMILES,APE1 inh,L3MBTL1 inh,POLB inh,Pol kappa inh-1,Pol eta inh-1,Pol iota inh,POLI cherry-pick,Pol eta inh-2,others
Cc1cc(C)c(S(=O)(=O)/N=C2/C=C(Sc3ncn[nH]3)C(=O)c3ccccc32)cc1C,?,?,79µM*,?,13µM*,1µM*,17*,24*,
Cc1ccccc1-n1c(-c2ccncc2)n[nH]c1=S,2%,nt,-27%,-4%,-7%,3%,nt,nt,
O=C(O)/C=C/c1ccc([N+](=O)[O-])o1,?,?,?,?,20µM*,25µM*,30*,24*,TbPGK inh=4.6µM*
O=S(=O)(O)c1cc(Cl)cc(N=Nc2ccc(O)cc2O)c1O,nt,nt,nt,-170%,13µM*,i,12*,43*,Pol kappa inh-2=6.7*
CC(C)(Sc1ccc(CCN(CCCCC2CCCCC2)C(=O)NC2CCCCC2)cc1)C(=O)O,24%,0%,?,?,89µM*,36%,42*,19*,Pol kappa inh-2=19*
N=C(N)n1cccn1,nt,nt,nt,4%[19.4 µM],nt,nt,nt,nt,
